Data published in the supplement of paper PMC6555819.

What follows are sequences tested on RXRa DBDmut IVT, anti-RXR (DBD mutation: RXRa K156A/R161A, NR concentration 90 nM) (assay: PBM binding z-score (relative to random genomic background probes); higher = stronger binding; sequences stand for … in GC…GCGATTGACAGCGTAGAATGAAGG).
How it was run: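 On custom Agilent 4×180K arrays, double-stranded probes with 34-nt variable regions carried direct-repeat seeds, single-nucleotide variants, half-site ablations or random human genomic background. Ligand-free nuclear receptor dimers were applied for 1 h, and binding was read with antibodies against each partner (one per run). Binding z-scores come from regression-normalized fluorescence, with the random background probes as reference.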

| Sequence | PBM binding z-score |
| --- | --- |
| CCTTACGGGTCACGAGGTTATAGCTCGACGAGCG | 1.74 |
| ACTTACGGGTCAACGAGGTGATAGCACGCGTATA | 2.19 |
| CGAACTAGGTCATTGACAGGTCAGTGAATAGTAA | 2.35 |
| GGAACGAGGGCATTGGAGTTGATAGCATGGCGAT | 2.75 |
| TCTATTAATTGAAGGGCAACCGACGAGTCCGTTT | 1.24 |
| TTTATTAGTTGATTAGGGCAACCGAAACAGCGGA | 0.442 |
| CGAACGAGGTCAAGGACAGTGAATCTCCGCACGC | 4.23 |
| GCTCGGAGGACAAGGTTAGAGCTTTGTCCGTAGA | -0.384 |
| CCTACTGGGCCAGTCAGAGGTCATTGATCATATG | 0.705 |
| CTCAAAAGGTCGGTTGAGGTGAGTATACGGATAA | 0.765 |
| AGTCAAAGTTCAGGATGAGGTAACGTAAAGCACG | 2.73 |
| ATCTCTAGCTAAAGATAGTTCAGTGAATGCAAAT | -0.2 |
| CAAACTAGGTCAAAGGTCACAGTCGAGCCAACCA | 2.94 |
| ATATGTAGGTTACATCCGGGTTATTCAGGCTATG | 1.14 |
| ATATGTAGGTTAGCTGGGGTCATTTAGACTAGGC | 2.15 |
| CCAGACATGTGAGAAGGTAACTCAGCCTCGATTA | 0.753 |
| TCTCGGACGACACGAAAGGTCAGAGCTCGACATC | 0.759 |
| CGTCCAAGGTCAAAGCTCAGTGAAGAGATGACGG | 3.56 |
| ATCTCTAGGTAAAAGTTAAGTGAATCCCGAGGAT | -0.231 |
| TCTAGATGGTCAAAGGTCACACACTCGAAATGCG | 1.9 |

| Sequence | PBM binding z-score |
| --- | --- |
| GGAACGAGGGCATTCGAGTTGTTAGCATGGCGAT | 2.89 |
| CCTTACGGGTCAAAGTTATAGCACGGGTGGTACG | 1.42 |
| GCATATAGCTAATACAAGGTGAAAGTCCGATTGT | 0.494 |
| CCTCGGAGGACAGGAGGTCAGAGCTGTCCGCTTT | 0.04 |
| AATACATGGTCATCGTAGGCCAGAGTACGCACAG | -0.177 |
| CCTACTGGGCCAGCAGGTCATTGATATCAACGTT | -0.531 |
| GCTAGCAGGTCATTTGGGTCACTCAATGACGGGC | 2.82 |
| CCGAGTAGGTTAGGGGGCATTCAGGCAACGGTGA | 1.54 |
| CAAACTAGGTCAAGGTGAAAGTCGGTTTGTGCCA | 1.61 |
| ATCTGTAGGTTAGCTGGGGTCATTCAGACTAGGC | 1.83 |
| ATATGTAGATTAGCTGGGGTCATTCAGACTAGGC | 1.87 |
| ACAGACAGGTGATGAAGGAAACTCAGGCTATCAT | -0.0618 |
| CAAACTAGGTCACCGGAAGGTCTAAGTCCGCATG | 1.58 |
| CTAACTAGGTCAGAACAGGACAGTGAAGGATGAT | 0.797 |
| TCTAGCAGGCCAGAGTGTCACTCAAGAGGTACGG | -0.194 |
| ATCTCTAGGTAAGACGCAGTTCAGTGAAGAACGC | 0.0393 |
| TCATACAGGTAAAGGTGAAAGTCGAACGATATGA | 1.17 |
| ACTATTAGTTGATTTAGGGCAACCGATACGACGC | 1.2 |
| TCATATAGGTAAAAGGTGAAACTCGGTGTGGTAA | 1.9 |
| AATACAGGGTCACTAGTCCAGAGTAGGTACGAAT | 2.7 |
